Compound activity deposited in PubChem by National Center for Advancing Translational Sciences (NCATS).
G9a block: inhibitors of human histone lysine methyltransferase G9a; Q96KQ7; G9a H3K9 monomethylation, AlphaScreen, 2 h; Potency, µM (series often up to 102 µM), for the others: at the top dose activity, negative = inhibition, actives largely listed as inhibitors; 350,000 compounds, 8.8% hits; AID 504332; also: % is scaled to controls: 0 for no effect and ±100 for the full control effect; nearly all actives have a fitted effect of over 75% in size
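AlphaScreen detection with an anti-monomethyl H3K9 antibody quantified product after a 2 h room-temperature reaction containing 500 nM biotinylated H3K9 peptide, 20 µM SAM and 20 nM enzyme, which had been preincubated 15 min with compound.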
ALOX12 inh: ALOX12 (human) lipoxygenase inhibition; Potency, µM (titrated, usually from 108 µM), for inactives: at the highest dose activity change, negative = inhibition, usual class: inhibitors; P18054; 580,000 compounds, 1.1% hits; purified 12hLO, xylenol orange hydroperoxide absorbance; AID 1671190; also: % is scaled to controls: 0 for no effect and ±100 for the full control effect
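Hydroperoxide product was detected by ferrous iron/xylenol orange as the 573 to 405 nm absorbance ratio. Arachidonic acid at 40 uM (final) was turned over for 30 min at room temperature by 150 nM human 12hLO, pH 7.0 Hepes buffer, after 15 min compound preincubation.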
BAZ2B inh: BAZ2B (human) inhibition; AID 504333; Q9UIF8; Potency, µM (top dose mostly 114 µM), inactives show at the highest dose activity change, negative = inhibition, usual class: inhibitors; 360,000 compounds, 4.4% hits; AlphaScreen BAZ2B-H3K14Ac peptide displacement; also: % is scaled to controls: 0 for no effect and ±100 for the full control effect; nearly all actives have a fitted effect of over 60% in size
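Compounds, titrated to a top concentration of 110 uM, were incubated 30 min at room temperature with preformed BAZ2B/acetyl-K14 H3 peptide complex (50 nM each). Proximity signal was measured by AlphaScreen after 20 min with beads.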
HP1b chromo inh: HP1-beta chromodomain-methylated histone interaction inhibition | AlphaScreen HP1-beta / biotin-H3K9me3 peptide binding | Potency, µM (series often up to 114 µM), for the others: at the top dose activity change, negative = inhibition, actives largely listed as inhibitors | 390,000 compounds, 0.56% hits | AID 540317; also: nearly all actives have a fitted effect of over 70% in size
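Compound inhibition of the preformed complex between 50 nM HP1-beta and 50 nM biotinylated H3K9me3 peptide was read by AlphaScreen. Buffer was PBS pH 7.4 with 0.01% Tween-20. Incubations ran 30 min at room temperature, with 10 ug/mL donor/acceptor beads.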
JMJD2A Tudor: blocks the human JMJD2A Tudor domain; O75164; AlphaScreen JMJD2A-Tudor / H3K4me3 peptide binding; Potency, µM (doses to about 114 µM), for inactives: at the highest dose activity change, negative = inhibition, actives largely listed as inhibitors; 390,000 compounds, 4.4% hits; also: % is scaled to controls: 0 for no effect and ±100 for the full control effect; nearly all actives have a fitted effect of over 50% in size
PLK1 PBD block: inhibitors of human PLK1 polo-box domain binding; Plk1 PBD binding of FITC phosphopeptide, fluorescence polarization; Potency, µM, for inactives: max response, negative = inhibition, hits mostly inhibitors; 360,000 compounds, 2.8% hits; also: series mostly up to about 57 µM; % is scaled to controls: 0 for no effect and ±100 for the full control effect; nearly all actives have a fitted effect of over 65% in size
Target sequence (P53350 whole entry, looked up, the tested form may be a part): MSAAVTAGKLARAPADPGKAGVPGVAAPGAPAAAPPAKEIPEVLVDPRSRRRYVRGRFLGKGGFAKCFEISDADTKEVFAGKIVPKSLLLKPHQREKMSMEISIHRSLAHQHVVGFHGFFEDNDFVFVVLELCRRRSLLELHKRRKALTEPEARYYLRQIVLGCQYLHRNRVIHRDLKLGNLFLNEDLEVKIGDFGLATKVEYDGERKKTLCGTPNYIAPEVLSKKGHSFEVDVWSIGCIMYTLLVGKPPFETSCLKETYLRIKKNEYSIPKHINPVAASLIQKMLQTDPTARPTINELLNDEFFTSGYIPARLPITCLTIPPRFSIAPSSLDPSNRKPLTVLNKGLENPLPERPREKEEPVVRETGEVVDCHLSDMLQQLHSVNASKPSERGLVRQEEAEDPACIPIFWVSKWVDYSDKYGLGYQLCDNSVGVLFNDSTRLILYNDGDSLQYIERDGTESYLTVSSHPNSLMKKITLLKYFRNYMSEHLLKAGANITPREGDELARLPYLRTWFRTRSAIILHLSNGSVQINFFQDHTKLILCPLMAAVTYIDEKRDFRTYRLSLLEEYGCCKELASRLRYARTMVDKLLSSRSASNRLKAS
* marks the source's active call; other numbers are inactive results; ! = repeats disagree; [ ] = another dose, or the depositor's remark. The list is not random: actives were taken first. Their share in the collection is about 9%. Calls follow the shape of the dose curve; as a rule, active = well fitted curve in the direction sought with a large enough effect; inconclusive = small, poorly fitted or top-dose-only effect, or another doubt; inactive = no such curve, though single readings can be large; an effect the other way counts as inactive or inconclusive. Potency is read from the fitted curve at half-maximal effect.

Results for CCOc1cc(C=O)cc(Br)c1OCC(N)=O ?
G9a block: 1.9%; ALOX12 inh: -4.2%; BAZ2B inh: -15.8%; HP1b chromo inh: 50.5%; JMJD2A Tudor: 3.3%; PLK1 PBD block: -5.4%

How did CCCc1ccc(/C=C2\C(=O)c3ccccc3C(O)=C2C(=O)OCC)cc1 do in these assays?
G9a block: 5.62µM*; BAZ2B inh: 20µM*

How did O=C(COC(=O)c1cncc(Br)c1)Nc1nnc(-c2ccccc2)o1 do in these assays?
ALOX12 inh: 7.4%; HP1b chromo inh: 24.7%; JMJD2A Tudor: 50.1µM*; PLK1 PBD block: -25.5%

Results for COc1cccc(CNC(=O)c2cccc(OC)c2)c1 ?
ALOX12 inh: 21.4%

How did CCNC(=S)N1CCN(C(c2ccccc2)c2ccccc2)CC1 do in these assays?
G9a block: -12.5%[59 µM]; ALOX12 inh: 4.1%; BAZ2B inh: -0.9%; HP1b chromo inh: 16.4%; JMJD2A Tudor: -34.3%; PLK1 PBD block: -1.3%

Results for O=C1C2=C(NC(=S)NC2c2ccc(Cl)cc2)NC(c2ccc(Cl)cc2)N1c1ccc(Cl)cc1 (stereo not given) ?
G9a block: 50.1µM*; ALOX12 inh: 0.0%; BAZ2B inh: inconclusive; HP1b chromo inh: 17.8%; JMJD2A Tudor: inconclusive; PLK1 PBD block: -1.9%

How did CCCCC(=O)Nc1ccc(C(=O)OCc2cc(=O)n3nc(C4CC4)sc3n2)cc1 do in these assays?
G9a block: 50.7%[59 µM]; ALOX12 inh: -6.8%; BAZ2B inh: 1.5%; HP1b chromo inh: 22.7%; JMJD2A Tudor: -21.9%

How did COc1ccc2c(c1)C=C(CN1CCC(CO)(CCc3ccccc3)CC1)CO2 do in these assays?
G9a block: inconclusive; ALOX12 inh: -27.5%; BAZ2B inh: inconclusive; HP1b chromo inh: -11.5%; JMJD2A Tudor: inconclusive; PLK1 PBD block: -8.1%

How did CN(C1CCc2nn(CC3CC3)c(=O)n2CC1)S(=O)(=O)c1cccs1 (stereo not given) do in these assays?
ALOX12 inh: 57.2%

How did CC(NC(=O)c1ccco1)C(c1cccs1)N1CCN(c2ccc(F)cc2)CC1 (stereo not given) do in these assays?
G9a block: 50.1µM*; ALOX12 inh: -2.1%; BAZ2B inh: 50.1µM*; HP1b chromo inh: -15.0%; JMJD2A Tudor: -34.6%; PLK1 PBD block: -9.7%

How did NC(=S)N/N=C1\CC(c2ccc3c(c2)OCCCO3)Oc2ccc(F)cc21 (stereo not given) do in these assays?
ALOX12 inh: 6.31µM*; BAZ2B inh: 25.1µM*; HP1b chromo inh: -21.6%; JMJD2A Tudor: inconclusive; PLK1 PBD block: -1.2%

How did Cc1ccc(NCCC(=O)c2cccc([N+](=O)[O-])c2)c(C)c1 do in these assays?
G9a block: inconclusive; ALOX12 inh: -22.6%; BAZ2B inh: 28.2µM*; HP1b chromo inh: inconclusive; JMJD2A Tudor: 31.6µM*; PLK1 PBD block: inconclusive

What do the screens show for `CCC(C)C(=O)N1c2ccccc2C(=C2SC(C(=O)OC)=C(C(=O)OC)S2)C(=S)C1(C)C` (stereo not given)?
G9a block: inconclusive; ALOX12 inh: -1.9%; BAZ2B inh: 8.91µM*; HP1b chromo inh: inconclusive; JMJD2A Tudor: 8.91µM*; PLK1 PBD block: -13.3%

What do the screens show for `CN1CC(=O)N(C2CNC2)Cc2c1ncnc2N1CCOCC1`?
ALOX12 inh: 90.3%

What do the screens show for `CCCC(=O)Nc1ccc(NC(=O)c2ccco2)cn1`?
G9a block: -18.9%; ALOX12 inh: 0.0%; BAZ2B inh: -2.2%; HP1b chromo inh: 32.2%; JMJD2A Tudor: 9.6%; PLK1 PBD block: 0.5%

How did Cc1ccc(OCCN(C)C)c([N+](=O)[O-])c1 do in these assays?
G9a block: inconclusive; ALOX12 inh: -3.8%; BAZ2B inh: inconclusive; HP1b chromo inh: inconclusive; JMJD2A Tudor: 8.91µM*; PLK1 PBD block: -4.0%
